Experimental findings from ChEMBL document CHEMBL4513141, “CO-ADD screening of NIH (USA) - Clinical Collection” (2021) are described below.

Measured potencies and affinities stand elsewhere.

For one test, the system named is Staphylococcus aureus. As to conditions: Concentration 20 uM; ASSAY_TEST Inhibition of Bacterial Growth; detection method Absorption (OD600); MEDIA CAMHB; plate type 384well; NBS; CORNING #3640; time 18 hr.
Broadly, the Inhibition is the change of the read-out against control, counted positive when it falls. Regarding `CCN(CC)CCNC(=O)c1cc(Cl)c(N)cc1OC.Cl`, the Inhibition was 7.88%.
Same read-out and setting: then `CC(=O)O.CNC(=N)NCCC[C@H](N)C(=O)O` [TILARGININE ACETATE], with -13.73%.
Regarding `Cn1ccnc1S` [METHIMAZOLE], the Inhibition worked out at 17.02%.

A further test relates to Escherichia coli. As to conditions: Concentration 20 uM; ASSAY_TEST Inhibition of Bacterial Growth; detection method Absorption (OD600); MEDIA CAMHB; plate type 384well; NBS; CORNING #3640; time 18 hr.
On to `Cc1cccc(CCN2CCC(C(=O)c3ccc(NS(C)(=O)=O)cc3)CC2)n1.Cl.Cl`, for which the Inhibition is -5.54%.
On the same count and under the same terms, then `CN1CCc2cc(Cl)c(O)cc2[C@@H](c2ccccc2)C1.Cl`, with 0.35%; and `CC[C@@H]1C(=O)OC[C@@H]1Cc1cncn1C.Cl` [PILOCARPINE HYDROCHLORIDE], with 5.77%; and `CCC1=C(C)CN(C(=O)NCCc2ccc(S(=O)(=O)NC(=O)N[C@H]3CC[C@H](C)CC3)cc2)C1=O` [GLIMEPIRIDE], with 1.16%.
With `CC(C)(C)NC(=O)[C@@H]1CN(Cc2cccnc2)CCN1C[C@@H](O)C[C@@H](Cc1ccccc1)C(=O)N[C@H]1c2ccccc2C[C@H]1O.O=S(=O)(O)O` [INDINAVIR SULFATE], the Inhibition came out at 5.22%.
The same measure, in the same setting: the value for `CSc1ccc2c(c1)N(CCC1CCCCN1C)c1ccccc1S2.Cl` (stereo not given) [THIORIDAZINE HYDROCHLORIDE] was 7.48%; that for `Cc1ncc([N+](=O)[O-])n1CC(C)O` (stereo not given) [SECNIDAZOLE] was 5.99%.
In the case of `CC(=O)O[C@@]12CO[C@@H]1C[C@H](O)[C@@]1(C)C(=O)[C@H](O)C3=C(C)[C@@H](OC(=O)[C@H](O)[C@@H](NC(=O)OC(C)(C)C)c4ccccc4)C[C@](O)([C@@H](OC(=O)c4ccccc4)[C@H]21)C3(C)C`, the Inhibition was 3.46%.
Still for that read-out and setting: the value for `CC1CCN(CCCC(=O)c2ccc(F)cc2)CC1.Cl` was 6.76%; that for `CC(N/C(=N\C#N)Nc1ccncc1)C(C)(C)C.O` (stereo not given) was -6.33%; that for `O=C(NCCN1CCOCC1)c1ccc(Cl)cc1` [MOCLOBEMIDE] was 0.74%.
On the same count and under the same terms, the value for `CN(C)CCC[C@@]1(c2ccc(F)cc2)OCc2cc(C#N)ccc21.O=C(O)C(=O)O` [ESCITALOPRAM OXALATE] was 3.57%.
Consider `Cl.NC1CCN(c2cccc(Cl)n2)CC1`, for which the Inhibition was 8.42%.
The same measure, in the same setting: then `CCc1nn(CCCN2CCN(c3cccc(Cl)c3)CC2)c(=O)n1CCOc1ccccc1.Cl` [NEFAZODONE HYDROCHLORIDE], with 3.73%; and `CC(CCc1ccccc1)NCC(O)c1ccc(O)c(C(N)=O)c1.Cl` (stereo not given) [LABETALOL HYDROCHLORIDE], with 1.62%; and `COc1ccc([C@@H]2Sc3ccccc3N(CCN(C)C)C(=O)[C@@H]2OC(C)=O)cc1.Cl` [DILTIAZEM HYDROCHLORIDE], with 5.44%.
Turning to `NC(N)=Nc1nc(CSCC/C(N)=N/S(N)(=O)=O)cs1` [FAMOTIDINE], the Inhibition stood at 3.55%.
For `CC(C)(C)NC[C@H](O)COc1nsnc1N1CCOCC1.O=C(O)/C=C\C(=O)O` [TIMOLOL MALEATE], the Inhibition came out at 1.71%.
Same read-out and setting: the value for `CC=CC(=O)N(CC)c1ccccc1C` was 0.72%.
On the same count and under the same terms, then `C/C=C1/[C@H]2C=C(C)C[C@]1(N)c1ccc(O)nc1C2`, with -0.02%; and `COc1ccc(-c2cc(=O)c3c(OC)c(OC)c(OC)c(OC)c3o2)cc1OC` [NOBILETIN], with -1.7%.
Still for that read-out and setting: then `CC(C)(C#N)c1cc(Cn2cncn2)cc(C(C)(C)C#N)c1` [ANASTROZOLE], with 4.02%; and `Cl.O=C1[C@H]2CCCC[C@H]2C(=O)N1CCCCN1CCN(c2nsc3ccccc23)CC1`, with 0.37%; and `O=C(O)c1cccnc1` [NIACIN], with -3.09%.
On to `Cl.Cn1c(NCCN(CCO)CCCc2ccc([N+](=O)[O-])cc2)cc(=O)n(C)c1=O`, for which the Inhibition is 3.31%.
Still for that read-out and setting: the value for `NS(=O)(=O)c1cc2c(cc1Cl)NCNS2(=O)=O` [HYDROCHLOROTHIAZIDE] was -0.12%.
The same measure, in the same setting: then `Cc1nc2n(c(=O)c1CCN1CCC(c3noc4cc(F)ccc34)CC1)CCCC2` [RISPERIDONE], with 2.58%; and `CS(=O)(=O)O.Cc1ccc(NC(=O)c2ccc(CN3CCN(C)CC3)cc2)cc1Nc1nccc(-c2cccnc2)n1` [IMATINIB MESYLATE], with 2.87%; and `Cc1[nH]cnc1CN1CCc2c(c3ccccc3n2C)C1=O.Cl` [ALOSETRON HYDROCHLORIDE], with 9.19%.
Still for that read-out and setting: then `Cc1cnc(NC(=O)C2=C(O)c3ccccc3S(=O)(=O)N2C)s1` [MELOXICAM], with 7.37%; and `Cc1cccc(C)c1NC(=O)C(C)N` (stereo not given) [TOCAINIDE], with 3.98%; and `COC1=CC(=O)C[C@@H](C)[C@]12Oc1c(Cl)c(OC)cc(OC)c1C2=O` [GRISEOFULVIN], with 2.08%.
